# High-throughput results: PubChem BioAssay, Sanford-Burnham Center for Chemical Genomics
# Rows were chosen to be rich in hits. Some 28% of all compounds tested hit in one or more screens of this group.
# PTK2B oligo ant: antagonists of Pyk2 self-association, primary screen, Q293 cells, FERM NanoBiT luminescence, HTS; z-score (the deposit names both 25 µM and 10 µM); Protein-tyrosine kinase 2-beta (Homo sapiens), Q14289; 99,000 compounds, 0.83% hits; active compounds read low;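 active means Z-score of -3 or lower, scaled per plate to the spread of control and sample wells; inactive means z-score above -3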;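 further: negative z-score means lost luminescence so less FERM oligomerization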
# CYP2C9 act: human CYP2C9 activators, primary screen, biochemical, luminescence; Cytochrome P450 2C9 (Homo sapiens), P11712; recombinant CYP2C9, luciferin-H conversion; active compounds read high; factor 1 = untreated enzyme, 0 = blocked; activation factor at 5 µM; 96,000 compounds, 1.4% hits;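 active means activation factor of 2 or more for CYP2C9 at a 5 µM dose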;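 further: 0 = sulfaphenazole-blocked wells and 1 = vehicle-only wells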
# Target sequence (P11712 whole entry, looked up): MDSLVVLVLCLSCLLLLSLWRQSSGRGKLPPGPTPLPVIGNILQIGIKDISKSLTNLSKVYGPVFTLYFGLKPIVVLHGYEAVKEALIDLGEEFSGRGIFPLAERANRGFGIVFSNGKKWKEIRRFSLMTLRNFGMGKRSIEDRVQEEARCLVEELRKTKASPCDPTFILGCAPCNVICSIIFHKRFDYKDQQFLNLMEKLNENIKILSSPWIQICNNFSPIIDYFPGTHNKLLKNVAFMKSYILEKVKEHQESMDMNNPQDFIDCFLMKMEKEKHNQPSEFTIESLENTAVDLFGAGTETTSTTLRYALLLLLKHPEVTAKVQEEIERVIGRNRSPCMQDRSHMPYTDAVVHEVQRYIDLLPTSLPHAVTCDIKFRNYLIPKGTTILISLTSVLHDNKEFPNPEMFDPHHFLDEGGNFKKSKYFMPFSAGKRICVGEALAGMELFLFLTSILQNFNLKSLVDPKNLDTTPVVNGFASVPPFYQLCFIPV
# CYP2C9 inh: blockers of cytochrome P450 2C9 activity – biochemical, luminescence, ADME assay, primary screen; 96,000 compounds, 20% hits; inhibition, % at 5 µM; AID 777, 2007; P11712; CYP2C9 Supersomes, luciferin-H conversion;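 active means blocking of liver enzyme CYP2C9 beyond about 50% at 5 µM, limit read from the data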
# CYP2C19 act: human CYP2C19 activators, primary screen, biochemical, luminescence. Cytochrome P450 2C19 (Homo sapiens), P33261. recombinant CYP2C19, luciferin-H EGE luminescence; active compounds read high; 0 = fully inhibited enzyme, 1 = untreated enzyme. activation factor at 5 µM. 96,000 tested, under 10 active;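 active means activation factor of at least 2 at 5 µM in the primary screen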;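 further: 0 = wells with 2.5 mM tranylcypromine and 1 = vehicle-only wells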
# CYP2C19 inhib: blockers of cytochrome P450 2C19 activity – biochemical, luminescence, ADME assay, primary screen; P33261; CYP2C19 Supersomes, luciferin-H EGE luminescence, 30 min; inhibition, % at 5 µM; 96,000 compounds, 21% hits; AID 778, 2007;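 active means CYP2C19 inhibition above a set limit at 5 µM in the primary screen, cut at about 50% in these data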;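 further: plate controls were negative control wells for no effect and 2.5 mM tranylcypromine positive control for full effect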
# * marks the source's active call; other numbers are inactive results; · = not tested or not shown.
SMILES,PTK2B oligo ant,CYP2C9 act,CYP2C9 inh,CYP2C19 act,CYP2C19 inhib
CC(=O)NC1=NN(C(C)=O)C(C)(CS(=O)(=O)c2ccc3ccccc3c2)S1 (stereo not drawn),1,·,·,·,·
C=CCN(CCNP(=O)(OCC)OCC)CP(=O)(OCC)OCC,-0.08,1,-3,1,-2
Cc1ccc(N2Cc3ccccc3OC(C)C2=O)cc1 (stereo not drawn),·,0.2,85*,0,100*
CN(C)c1c([N+](=O)[O-])cc2[nH]c(=O)[nH]c2c1[N+](=O)[O-],-0.43,0.8,20,1.2,-17
O=C(OCC(=O)N1CCN(C(=O)c2ccco2)CC1)c1ccccc1OCc1ccccc1,1.7,0.1,87*,0.4,64*
Cc1csc(Cn2c(CN(C)C)nc3ccccc3c2=O)n1,0.51,0.9,13,0.9,7
Cc1cc(C(=O)NCc2ccc3c(c2)OCO3)n(-c2ccccc2)n1,·,0.8,21,0.6,44
CC(C)c1ccc2c(c1)C(=O)NC(C)(C)C2,·,1.1,-9,0.8,19
CCOC(=O)c1cnc2c(ccc3ccccc32)c1NCCO,-2.1,·,·,·,·
CC(=O)c1ccc(N(C)C)c2c(N(C)C)cccc12,-0.2,1.1,-12,1,-4
c1ccc(CCn2nnnc2CN2CCCc3ccccc32)cc1,4.3,0.3,67*,0,96*
Cc1ccc(C)n1-n1c(C)nc2scc(-c3ccccc3)c2c1=O,-0.96,0.3,74*,0.3,72*
Cc1nc(SCC(=O)c2c[nH]c3ccccc23)n[nH]1,-0.47,1.6,-62,0.9,10
Cc1ccsc1C(=O)OCc1nc2ccccc2c(=O)[nH]1,-0.78,0.1,87*,0.3,72*
Cc1ccc(Nc2c(-c3ccc(C)o3)nc3cnccn23)cc1,·,0.7,32,0.4,57*
O=C1C2C(c3ccccc3)C=CC(c3ccccc3)C2C(=O)N1CCO (stereo not drawn),0.21,0.3,74*,0,99*
O=C(NCCNC(=O)c1ccc(Br)o1)c1ccc(Br)o1,0.83,0.9,14,0.8,22
Cc1ccc(-c2cc(C(=O)Nc3c(C#N)cnn3C)no2)cc1,-0.09,0.4,56*,1.2,-15
COC(=O)COC(=O)c1ccc(Oc2nc(OC)nc(N(C)C)n2)cc1,-0.66,1.2,-20,0.8,21
O=C(CN1C(=O)NC2(CCc3ccccc32)C1=O)Nc1cc(C(F)(F)F)ccc1N1CCOCC1 (stereo not drawn),·,0.1,89*,0.7,35
O=C(COc1ccc(Cl)cc1Cl)Nc1ccccn1,0.09,0.2,78*,0.3,70*
CC1CCCCC1NC(=O)COn1nnc2ccc(Cl)cc21 (stereo not drawn),-0.51,1.9,-85,0,98*
Fc1ccc(-c2noc(C3CCN(Cc4cccnc4)CC3)n2)cc1,0.9,0.9,10,0.8,24
Nc1ccc(N2CCCCC2)cc1N1CCCCC1,-0.31,0.8,24,0.6,35
Cc1cc(C(=O)NC2CCCc3ccccc32)no1 (stereo not drawn),0.84,0.9,13,0.6,41
SMILES,PTK2B oligo ant,CYP2C9 act,CYP2C9 inh,CYP2C19 act,CYP2C19 inhib
Cc1cc2cc3c(cc2nc1SCC(=O)N1CCN(C(=O)c2ccco2)CC1)OCO3,0.8,0.2,80*,0.5,48
CN(CC(=O)Nc1ccc(F)c(Cl)c1)S(=O)(=O)c1cccc2nsnc12,-1,·,·,·,·
CCCCCC(=O)Nc1ccc(Cc2ccncc2)cc1,1.1,·,·,·,·
CCc1nc(NCCN)c(C#N)c2c1CSC(C)(C)C2,0.88,0.6,35,0.9,14
COc1ccc(S(=O)(=O)NCCSc2ccccc2)cc1OC,-1.1,2.4*,-139,0,97*
Cc1ccc(Cl)c(OCC(=O)Nc2ccc3c(c2)OCCO3)c1,-0.16,1.1,-12,1,1
COc1ccccc1NC(=O)CSc1nnc(-c2ccc(NC(C)=O)cc2)n1C,-0.57,0.8,24,1,-5
C/C(=N\NC(=O)c1ccccc1O)C1C(=O)c2ccccc2C1=O,-2.6,0.1,90*,0.6,35
O=C(NC(NC(=S)Nc1cc(Cl)ccc1Cl)C(Cl)(Cl)Cl)c1ccco1 (stereo not drawn),-0.76,0,97*,0.2,81*
Cc1nn(C(C)C(=O)NCc2ccccc2)c(C)c1[N+](=O)[O-] (stereo not drawn),0.46,0.9,8,0.9,14
CN1CCN(S(=O)(=O)c2ccc(Cc3ccc(S(=O)(=O)N4CCN(C)CC4)cc3)cc2)CC1,1,0.9,14,0.8,15
COc1cc(C2NC(C(=O)O)CS2)ccc1OCc1ccccc1C#N (stereo not drawn),·,0.7,27,0.4,59*
CCCCN(C(=O)NC(=O)Nc1ccccc1C)S(C)(=O)=O,0.15,0.5,53*,0.7,27
Cc1ccccc1-c1nn[nH]n1,0.3,1.1,-6,1.1,-9
O=C(NCCSCc1ccco1)Nc1cccc(Cl)c1,-0.59,0.7,33,0.4,64*
CCOC(=O)c1ccccc1NC(=O)c1ccc(NS(C)(=O)=O)cc1,-0.75,0.6,36,0.6,40
CCC(C)(C)n1nnnc1CN1CCc2ccccc21,-0.23,0.9,13,0.4,61*
O=C1N/C(=C/c2cccn2-c2ccc(F)cc2)C(=O)N1Cc1ccccc1,0.14,1,0,0.9,7
CN(C)/C=N/c1sc2c(c1C#N)CC(C)(C)NC2(C)C,0.98,·,·,·,·
CCn1c(CC(=O)Nc2ccc(C)c(Cl)c2)nnc1SCC(=O)Nc1nc(C)cs1,0.09,0.4,63*,0.8,24
Cc1ccc(S(=O)(=O)N(CC(=O)NCCC2=CCCCC2)Cc2ccccc2)cc1,-0.56,0.4,57*,0.6,39
Cc1noc(C)c1S(=O)(=O)Nc1ccc(C(=O)NCCc2ccccc2)cc1,0.1,0.4,60*,1,-1
CCCCOC(=O)Cn1c(=N)n(CCN2CCOCC2)c2ccccc21,-0.16,·,·,·,·
Cc1cccc(NC(=S)N2CCN(Cc3ccc4c(c3)OCO4)CC2)c1C,0.5,1,0,0.9,14
O=C(NCSc1ccnc(SCNC(=O)c2ccc(F)cc2)n1)c1ccc(F)cc1,0.09,0.9,8,0.9,6
N#CC1(C#N)CC(C=O)=C(N)C1(C#N)CC(=O)c1ccc(F)cc1 (stereo not drawn),0.44,0.9,8,1,-5
CC1(C)Cc2c(ccc3ccccc23)C(=O)N1,-0.96,1.5,-52,0.8,19
CC1CC(C)CN(CCCNC(=O)c2ccc3c(c2)NC(=O)C(N2CCCCC2)S3)C1 (stereo not drawn),3.1,1,2,1.1,-6
